Compound activity deposited in PubChem BioAssay by National Center for Advancing Translational Sciences (NCATS).
Gal4-VP16 FLuc – VP16 counterscreen qHTS for inhibitors of ROR gamma transcriptional activity; AID 2546, 2010; Potency, µM (doses to about 53.6 µM), actives largely listed as inhibitors; Drosophila S2 Gal4-VP16 UAS-luciferase, luminescence, 20 h; actives 3.5% (n = 310,000);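 also: Gal4-VP16 expression switched on by copper sulfate through the metallothionein promoter; nearly all actives have a fitted effect of over 50% in size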
ELG1 DNA repair – qHTS screen for small molecules that inhibit ELG1-dependent DNA repair in human embryonic kidney (HEK293T) cells expressing luciferase-tagged ELG1 | HEK293T ELG1-luciferase reporter, luminescence, 16 h; DNA damage induced by 5-fluorouridine | Potency, µM (doses to about 46.1 µM), hits mostly inhibitors | actives 2.3% (n = 330,000) | AID 504467, 2011; also: nearly all actives have a fitted effect of over 55% in size
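In this reporter screen, reduction of luminescence relative to DMSO vehicle indicated activity. Compounds and 5-fluorouridine were added together to 2,000 cells per well, incubated for 16 hr at 37 °C, then developed with ONE-Glo.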
RORgamma inh – qHTS for inhibitors of ROR gamma transcriptional activity; Nuclear receptor ROR-gamma (Mus musculus), P51450; Drosophila S2 Gal4-RORgamma UAS-luciferase reporter, 20 h; Potency, µM (top dose mostly 53.6 µM), hits mostly inhibitors; actives 5.4% (n = 310,000); AID 2551, 2010; also: nearly all actives have a fitted effect of over 60% in size
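Read-out: Photinus luciferase luminescence; inhibitors lower reporter signal. Insect Schneider cells with Gal4-ROR gamma fusion under metallothionein promoter, UAS reporter; 700 uM final copper sulfate induction, 20 hr, ambient temperature.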
B2AR arrestin – qHTS assay of beta-arrestin-biased ligands of beta2-adrenergic receptor; beta-arrestin recruitment to beta2AR, cell-based reporter; Potency, µM (top dose mostly 46.1 µM), hits mostly activators; actives 0.02% (n = 330,000); also: nearly all actives have a fitted effect of over 65% in size
TSHR antag – Antagonists of the Thyroid Stimulating Hormone Receptor: HTS campaign. actives 0.2% (n = 330,000). AID 504810, 2011. activity change, negative = inhibition, % at 11.5 µM. TSHR-expressing cells, TSH-stimulated cAMP HTRF, 2 h; stronger effect = lower value;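 active = activity change below a set negative limit, meaning inhibition stronger than a set level, cut at about -70% in these data; inconclusive = activity change between two set negative limits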
Target sequence (P16473 whole entry, looked up): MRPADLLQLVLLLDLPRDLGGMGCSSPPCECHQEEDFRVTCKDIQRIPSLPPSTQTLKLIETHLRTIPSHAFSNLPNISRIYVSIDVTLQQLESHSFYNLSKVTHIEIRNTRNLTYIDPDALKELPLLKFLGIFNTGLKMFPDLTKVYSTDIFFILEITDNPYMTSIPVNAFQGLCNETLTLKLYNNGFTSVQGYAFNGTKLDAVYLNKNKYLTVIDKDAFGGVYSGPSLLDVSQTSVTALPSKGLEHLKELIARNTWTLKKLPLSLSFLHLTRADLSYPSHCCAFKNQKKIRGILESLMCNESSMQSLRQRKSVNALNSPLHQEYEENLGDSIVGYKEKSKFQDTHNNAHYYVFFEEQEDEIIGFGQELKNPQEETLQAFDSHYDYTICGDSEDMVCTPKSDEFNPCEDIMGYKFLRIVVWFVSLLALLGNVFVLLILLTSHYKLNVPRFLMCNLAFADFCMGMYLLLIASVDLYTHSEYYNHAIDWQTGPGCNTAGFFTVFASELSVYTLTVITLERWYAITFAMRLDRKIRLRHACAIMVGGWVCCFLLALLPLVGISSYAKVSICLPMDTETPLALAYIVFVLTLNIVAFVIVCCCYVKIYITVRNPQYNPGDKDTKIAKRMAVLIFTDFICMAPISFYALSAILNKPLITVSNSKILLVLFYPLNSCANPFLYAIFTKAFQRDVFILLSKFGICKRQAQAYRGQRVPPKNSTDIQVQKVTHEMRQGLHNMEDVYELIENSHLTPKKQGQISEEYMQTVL
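Antagonism was scored as loss of TSH-driven cAMP in TSHR cells, stimulated with 4nM TSH (EC80) for 2 hours at 37 deg C and detected by homogeneous HTRF competition immunoassay.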
Large screens that a line does not name were inactive. Hits are enriched below; roughly 7.5% of the tested compounds scored in any of these assays. Unless noted, calls follow the shape of the dose curve; as a rule, active = well fitted curve in the direction sought with a large enough effect; inconclusive = small, poorly fitted or top-dose-only effect, or another doubt; inactive = no such curve, though single readings can be large; an effect the other way counts as inactive or inconclusive.

O=c1[nH]cc(N=Cc2cc(Cl)cc(Cl)c2O)c(=O)[nH]1	Gal4-VP16 FLuc 12.6µM, RORgamma inh 11.2µM
CC[C@H](C)[C@@H]1NC(=O)[C@H]([C@@H](C)CC)NC(=O)[C@@H](CC(C)C)NC(=O)[C@H](Cc2ccccc2)NC(=O)[C@H](Cc2ccccc2)NC(=O)[C@@H]2CCCN2C(=O)[C@@H]2CCCN2C(=O)[C@H](C(C)C)NC(=O)[C@H](CC(C)C)NC1=O	ELG1 DNA repair inconclusive (no result: Gal4-VP16 FLuc, RORgamma inh)
O=C(Cc1ccc(-c2ccccc2)cc1)NNC(=S)NCc1ccco1	Gal4-VP16 FLuc inconclusive, ELG1 DNA repair inconclusive, RORgamma inh 5.6µM
Cc1nn2c(Nc3ccccc3)c3c(nc2c1-c1ccccc1)CCC3	Gal4-VP16 FLuc 5.01µM, ELG1 DNA repair inconclusive, RORgamma inh 2.82µM
COc1ccc(CN2CCN(Cc3nc4ccccc4s3)CC2CCO)c(C)c1C (centres undefined)	ELG1 DNA repair 16.4µM, RORgamma inh inconclusive
COc1ccc(NC(=S)c2ccc3ccccc3n2)cc1	Gal4-VP16 FLuc 13µM, ELG1 DNA repair inconclusive, RORgamma inh 4µM, B2AR arrestin inconclusive
C/C(CCN1CCc2nc(-c3ccccc3)c(-c3ccccc3)cc2C1)=N\OC[C@@H](O)[C@@H]1O[C@@H]2OC(C)(C)O[C@@H]2[C@H]1O	none (no result: ELG1 DNA repair, B2AR arrestin, TSHR antag)
Cc1ccc(OCC(=O)N/N=C\c2ccc(-c3cccc(C(=O)O)c3)o2)c(C)c1	ELG1 DNA repair inconclusive
O=C(NCC(=O)N1CCC2(CC1)NCCc1[nH]cnc12)c1cccc(Cl)c1	none
Cc1cccc(NC(=S)NNc2ncc(C(F)(F)F)cc2Cl)c1	Gal4-VP16 FLuc 13µM, ELG1 DNA repair inconclusive, RORgamma inh 16µM
C(=N\Nc1ncnc2sc3c(c12)CCC3)/c1ccncc1	Gal4-VP16 FLuc 20µM, RORgamma inh 10µM
CCCCCCCCCC(=O)N/N=C(\C)c1cccnc1	Gal4-VP16 FLuc inconclusive, ELG1 DNA repair inconclusive, RORgamma inh inconclusive
Cc1cccc(OCC(=O)NNc2c3ccccc3nc3ccccc23)c1	Gal4-VP16 FLuc 5.01µM, ELG1 DNA repair 14.6µM, RORgamma inh 3.55µM
CCCn1nnnc1NC(=O)c1cc(Br)ccc1OC	Gal4-VP16 FLuc 5.62µM, RORgamma inh 3.16µM
CCN(CC)C1CCN(C(=O)c2ccc3nc(Cc4ccc(OC)cc4)oc3c2)C1 (centres undefined)	none
COc1ccc2[nH]cc(CCNC(=S)NC3CCCC3)c2c1	Gal4-VP16 FLuc inconclusive, RORgamma inh 10µM
O=C(CCCN1C(=O)/C(=C/c2ccc(F)cc2)SC1=S)NC1CCS(=O)(=O)C1 (centres undefined)	Gal4-VP16 FLuc 17.8µM, RORgamma inh 3.98µM
O=C(N/N=C/c1c[nH]c2ccccc12)c1ccc(Br)cc1	Gal4-VP16 FLuc inconclusive, ELG1 DNA repair inconclusive, RORgamma inh inconclusive
CC1(C)N=C(c2ccccc2)C(=O)N1	none
Nc1ccccc1N=Nc1ccccc1N	Gal4-VP16 FLuc inconclusive, ELG1 DNA repair inconclusive, RORgamma inh 10µM
C=CCn1c(CCn2c3ccccc3c3ccccc32)n[nH]c1=S	Gal4-VP16 FLuc 3.16µM, RORgamma inh 3.98µM, B2AR arrestin inconclusive
NC(=S)NN=Cc1ccc(-c2ccc(S(=O)(=O)Nc3ncccn3)cc2)o1	none (no result: Gal4-VP16 FLuc, RORgamma inh)
COC(=O)[C@@]1(Cc2ccc(F)cc2)[C@H]2c3cc(C(=O)N(C)C)n(CCCNc4ccc(C(F)(F)F)cc4Cl)c3C[C@H]2CN1C(=O)c1ccccc1	none (no result: ELG1 DNA repair, B2AR arrestin, TSHR antag)
CC(=O)OC[C@@H]1O[C@@H](O/N=C2/C[C@@H](O)[C@@H](O)[C@@H]3[C@@H]4C(=O)N([C@@H](C)c5ccccc5)C(=O)[C@H]4CC[C@H]23)[C@H](OC(C)=O)[C@H](OC(C)=O)[C@@H]1OC(C)=O	none (no result: ELG1 DNA repair, B2AR arrestin, TSHR antag)
O=C(c1c[nH]c(C(=O)N2CCN(c3ccccc3F)CC2)c1)c1cccc(Cl)c1Cl	none
CN1C(=O)/C(=C/c2ccc(OCc3ccccc3F)cc2)NC1=S	RORgamma inh inconclusive, TSHR antag -70
COc1ccc(S(=O)(=O)N(C)c2ccc(C(=O)N3CCN(c4ccccc4)CC3)cc2)cc1OC	ELG1 DNA repair 13µM
C/C(=N\NC(=O)c1c(Cl)c(C)nn1C)c1cccc(NC(=O)COc2ccc(Cl)cc2)c1	ELG1 DNA repair 16µM
CC(=O)Nc1ccc(NC(=O)COc2cc(C)cc3oc(=O)cc(C)c23)cc1	none
Cc1ccc(C)c(NC(=O)c2ccc3ccccc3n2)c1	ELG1 DNA repair inconclusive
CCN(CC(=O)Nc1ccc2c(c1)CCC2)Cc1nc2ccccc2c(=O)[nH]1	ELG1 DNA repair inconclusive, RORgamma inh 5µM
COc1cccc(NC(=O)CN(C)C(=O)CCCc2nc3ccccc3c(=O)[nH]2)c1	none (no result: Gal4-VP16 FLuc, RORgamma inh)
Cc1ccc(NC(=O)c2nc[nH]c2C(=O)N[C@@H](C)C(=O)OC(C)(C)C)cc1	Gal4-VP16 FLuc inconclusive, RORgamma inh 6.3µM
CC(C)(C)OC(=O)NCCCCCNC(=O)c1[nH]cnc1C(=O)N[C@@H](CCCCNC(=O)OC(C)(C)C)C(=O)OC(C)(C)C	Gal4-VP16 FLuc inconclusive, ELG1 DNA repair inconclusive, RORgamma inh inconclusive
O=[N+]([O-])c1ccc(C2=NN(CCO)C(=Nc3ccc(OC(F)(F)F)cc3)SC2)cc1	RORgamma inh inconclusive
CNc1cc(C)c(C#N)c2nc3ccccc3n12	none
Cc1c(C(=O)Oc2cccc3cccnc23)oc2ccccc12	Gal4-VP16 FLuc 6.3µM, RORgamma inh 3.2µM
CCOc1ccc(NC(=O)Nc2cc(OCC(F)(F)F)cc(OCC(F)(F)F)c2)cc1	ELG1 DNA repair inconclusive, RORgamma inh inconclusive
N#C/C(=C\c1c[nH]c2ccccc12)C(N)=O	none
Cn1ccc(NS(=O)(=O)c2cc(Br)ccc2Br)n1	none (no result: Gal4-VP16 FLuc, RORgamma inh)
COC(=O)N1CCC2(CCN(C(=O)Nc3cccc(C#N)c3)CC2)CC1	none (no result: ELG1 DNA repair, B2AR arrestin, TSHR antag)
Cc1ccc(N2C(=O)CC(Sc3ncccn3)C2=O)cc1C (centres undefined)	Gal4-VP16 FLuc inconclusive, RORgamma inh 13µM
COCCn1cnc2c(c1=O)c1nc3ccccc3nc1n2/N=C/c1cccc(OC)c1	Gal4-VP16 FLuc inconclusive, ELG1 DNA repair 21µM
Cc1cc(C)nc(N/N=C/C2=C(N3CCOCC3)C(=C/c3ccccc3)/CC2)n1	ELG1 DNA repair 16µM
COc1ccc(C(=O)NC(=S)Nc2cccc(S(=O)(=O)N3CCOCC3)c2)cc1	ELG1 DNA repair inconclusive, RORgamma inh 22µM
NC(=S)N=Nc1c(O)[nH]c2cc(F)c(F)cc12	Gal4-VP16 FLuc 5µM, RORgamma inh 3.2µM
CC(=O)O/N=C/c1c(N2CCOCC2)n(C)c2ccccc12	Gal4-VP16 FLuc 11.2µM, ELG1 DNA repair inconclusive, RORgamma inh 6.31µM
CCN1CCCc2cc(CN(CCN3CCOCC3)C(=S)Nc3cc(F)cc(F)c3)ccc21	RORgamma inh 7.08µM
CC(C)Sc1nnc(CNC(=O)C23CC4CC(CC(C4)C2)C3)n1Cc1ccccc1	none
